# Rows were chosen to be rich in hits. Some 2.2% of all compounds tested hit in one or more screens of this group.
# aSyn UTR inh: 5' untranslated region of α-synuclein, MLPCN primary screen | alpha-synuclein 5'UTR reporter, inhibitor activity | inhibition, % (tested at 7.5 µM) | 300,000 tested, 0.82% active | AID 1813; in the data active means inhibition above about 60%; inconclusive means no clear call, values can overlap the other calls;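 further: H4 neuroglioblastoma cells stably carrying SNCA 5'UTR luciferase fusion; 0% = DMSO wells and 100% = positive control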
# BaF3 parental: reduces parental Ba/F3 cell viability, JAK2V617F counter-screen. CellTiter-Glo ATP luminescence. inhibition, % at 5.6 µM. 220,000 tested, 1.1% active. AID 1486;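 active means inhibition above a per-campaign cutoff, the mean inhibition of all tested compounds plus 3 SD, cut at about 27% in these data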;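 further: 0% = DMSO wells and 100% = JAK Inhibitor I control wells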
# APP transl inh: APP translation inhibition; SH-SY5Y APP 5'UTR-luciferase reporter, luminescence; 190,000 tested, 0.82% active; inhibition, % at 2 µM;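 active means inhibition above a set limit, derived from the sample mean plus 3 SD, cut at about 45% in these data; inconclusive means one replicate passes the limit while the other fails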
# KLF5 inhibitor: kruppel-like factor 5 inhibition. DLD-1 KLF5 promoter-luciferase reporter, luminescence. inhibition, % at 5 µM. 290,000 tested, 0.23% active. AID 1700;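 active means inhibition above a per-plate limit of that plate's mean compound inhibition plus 3 SD, cut at about 60% in these data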;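 further: 0% = DMSO wells and 100% = LY294002 at 200 µM; higher means less KLF5 promoter-driven luciferase light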
# IEC-6 cytotox: counter-screen for KLF5 inhibitors: cytotoxicity in IEC-6 cells | inhibition, % at 5 µM | IEC-6 cytotoxicity, luminescence viability | AID 1825 | 290,000 tested, 0.78% active; in the data active means inhibition above about 22%;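 further: 0% = plate median of test compound wells and 100% = cytotoxic reference compound wells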
# Ba/F3 V617F tox: lowers viability of Ba/F3 cells expressing EpoR and JAK2V617F; 220,000 tested, 1.1% active; ATP luminescence; AID 1446; inhibition, % at 5.6 µM;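 active means inhibition above the campaign mean plus 3 SD over all tested compounds, cut at about 24% in these data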;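 further: cytokine-independent growth of Ba/F3 cells driven by EpoR plus mutant JAK2; 0% = DMSO-treated cells and 100% = JAK inhibitor I control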
# The depositor's hits bear a star; ? = inconclusive; . = no result given.
SMILES,aSyn UTR inh,BaF3 parental,APP transl inh,KLF5 inhibitor,IEC-6 cytotox,Ba/F3 V617F tox
N#CC(C#N)=C(Nc1ccc(F)cc1)SCc1cccc(F)c1,24,67*,4,34,34*,55*
Cc1cc(=O)nc2c3ccccc3n(CC(=O)NCCC3=CCCCC3)n12,-5,.,.,-8,-3,.
c1ccc(-n2nnc3c(N4CCOCC4)ncnc32)cc1,75*,3,-148,-29,4,3
CC(=O)c1c(COC(=O)c2ccc(C)cc2)nc2ccccc2[n+]1[O-],-1,51*,.,-21,0,-3
COc1cccc(OC)c1OCCCN1CCC(Cc2ccccc2)CC1,-5,.,.,-22,4,.
CCOc1ccccc1CNC(=O)Cn1ccc2cc(S(=O)(=O)N3CCC(C)CC3)ccc21,27,.,.,-29,-7,.
CCC(=O)NC(c1cccs1)c1cc(Cl)c2cccnc2c1O (configuration not stated),86*,4,61*,7,14,4
Nc1ccc(C(=O)OCC(=O)N2c3ccccc3Sc3ccccc32)cc1[N+](=O)[O-],.,2,-18,-16,-2,-2
COc1ccc(CNC(=O)Cn2ccc3cc(S(=O)(=O)N4CCCC4)ccc32)cc1OC,11,.,.,-3,8,.
COc1ccc(C(=O)Nc2ccc(N3CCN(C(=O)c4ccccc4C)CC3)cc2)cc1,26,.,.,-33,5,.
FC(F)Oc1ccc(-n2cc(-c3ccc(Cl)cc3)[n+]3c2CCCCC3)cc1,-10,62*,.,16,2,54*
C#CC[N+]1(CC#Cc2ccccc2)CCCCC1,8,59*,14,-26,-8,46*
CCOC(=O)C(C)Oc1cccc2c(=O)n(CC(=O)Nc3ccc4c(c3)OCCO4)ccc12 (configuration not stated),15,3,15,0,-2,-2
O=C(Nc1ccccn1)c1cc(-c2cccnc2)nc2ccc(Br)cc12,62*,10,18,-10,5,5
CC(=O)C1=NN(c2ccccc2)C(c2ccc3c(c2)OCO3)N1c1ccccc1 (configuration not stated),-11,46*,-26,-43,-1,21
O=C(Nc1ccccc1)/C(=C/c1ccc(O)cc1)NC(=O)c1ccco1,-1,.,.,-3,-3,.
CCCC(=O)Nc1ccc(C(=O)NNC(=O)COc2ccc(Br)c(C)c2)cc1,9,0,50*,-21,6,2
Clc1ccc2c(c1)C=Nc1c(NCc3ccccc3)ncnc1O2,12,3,-24,-1,-1,-2
COc1ccc(C(=O)N/C(=C\c2ccco2)C(=O)OCc2ccco2)cc1,-17,-3,.,-15,-11,-4
O=C(N/N=C/c1ccccc1)c1n[nH]c2c1CCCC2,-88,2,-105,-81,6,1
CCC(C)(C)NC(=O)C(c1ccccc1Cl)N(Cc1cccnc1)C(=O)CCC(=O)Nc1cc(C)on1 (configuration not stated),-2,.,.,-26,-4,.
CC1c2cc3c(cc2CCN1CC(=O)Nc1ccccc1)OCCCO3 (configuration not stated),-6,.,.,10,6,.
Cc1ccc(-c2cc(-c3ccccc3)no2)c(O)c1,-16,2,-276,-155,-8,-2
COc1ccc(NS(=O)(=O)c2ccc(N3CCOCC3)c(NC(=O)c3cccc(F)c3)c2)cc1,-17,41*,-23,-37,0,30*
CCOc1ccc(C(=O)Nc2cc(C)ccn2)cc1,65*,9,-186,44,12,8
SMILES,aSyn UTR inh,BaF3 parental,APP transl inh,KLF5 inhibitor,IEC-6 cytotox,Ba/F3 V617F tox
COc1ccc(C(=O)Nc2nc3ccccc3s2)cc1,67*,.,.,3,-6,.
COc1ccc(NC(=O)Cn2nnc(C(=O)NCc3ccc4c(c3)OCO4)c2N)cc1,-10,2,10,-27,-18,-2
CCOc1ccc(OCc2cccc(C(=O)N3CCCC3)c2)cc1,-4,8,-117,-134,2,3
Cc1[nH]n(-c2ccccc2)c(=O)c1N=Nc1ccccc1O,?,13,58*,8,0,0
COc1ccc(CNC(=O)CSc2nnc(-c3cccnc3)n2N)cc1,28,82*,0,5,0,6
Cc1cccc[n+]1CC(=O)/C=C1\N(C)c2ccccc2C1(C)C,-14,67*,-4,-2,0,91*
CCOC(=O)c1cc(NC(=O)c2ccccc2)c(=O)n2c1oc1ccccc12,10,5,33,-21,-5,-3
COc1cc(NC(=O)COc2cc3oc(=O)cc(C)c3cc2Cl)cc(OC)c1OC,-9,.,.,-9,6,.
Cc1cc(-n2c(C)cc(C(=O)CCl)c2C)no1,119*,7,13,-15,-6,4
CN(C)c1cc[n+](Cc2c(Cl)cccc2Cl)cc1,8,80*,2,6,-5,98*
COc1cc2cc(/C=C/C(=O)c3ccco3)c(Cl)nc2cc1OC,6,5,50*,-27,-2,2
Cc1cccc(C)c1NC(=O)COC(=O)c1cccc2c1C(=O)c1ccccc1C2=O,68*,0,-16,-6,-3,-3
CNC(=O)/C(C#N)=C1\SC(Cc2ccc(F)cc2)C(=O)N1c1ccccc1C (configuration not stated),-11,-2,.,-14,7,3
Cc1cc(C)cc(NC(=O)/C=C/c2ccc([N+](=O)[O-])s2)c1,-244,50*,53*,2,4,1
COc1cccc(CNC(=O)CN(c2ccc(C(C)C)cc2)S(=O)(=O)c2c(C)noc2C)c1,-7,.,.,2,-8,.
CN1C(=O)NC(NC(=O)c2ccco2)(C(F)(F)F)C1=O (configuration not stated),-1,0,-3,-25,-4,-2
COc1cc(/C=C2/NC(=O)N(c3cccc(Cl)c3)C2=O)ccc1O,-10,76*,55*,-40,21,100*
O=C(/C=C/c1ccc(Cl)cc1)NC(=S)Nc1ccc(NC(=O)c2ccco2)cc1,-41,-2,81*,-17,-2,-5
O=C(Nc1cccc(Cl)c1)Nc1cnccn1,-34,.,.,-55,2,.
CC(C)Cn1c(N)c(C(=O)COC(=O)CC23CC4CC(CC(C4)C2)C3)c(=O)n(C)c1=O,14,42*,10,-16,11,36*
Cc1ccc(NC(=O)CN2C(=O)N/C(=C\c3cccnc3)C2=O)cc1,1,0,54*,-36,-3,-5
O=C(N/N=C/c1cccs1)c1cccnc1,7,-3,.,-33,4,-6
Cc1c(Cl)ccc2c(C(=O)NCCN3CCCCC3)cc(-c3ccccn3)nc12,27,10,-13,8,-5,9
CC(/C=N/NC(=O)c1cc(-c2ccncc2)nc2ccccc12)=C\c1ccco1,86*,0,88*,-21,-6,-3
O=C(CCc1ccccc1)NNc1cc(N2CCCCC2)nc(N2CCCCC2)n1,82*,2,19,20,-1,-1
CCn1cc(CN2CCCC(CNS(=O)(=O)c3cccc4cccnc34)C2)cn1 (configuration not stated),-3,.,.,6,3,.
